# Assay outcomes as filed in PubChem BioAssay.
# An excerpt weighted towards active compounds, which were near 2.9% of everything screened.
# DRD3 agonist – qHTS of D3 Dopamine Receptor Agonist: qHTS; D3R DiscoveRx beta-arrestin cells, luminescence, 90 min; D(3) dopamine receptor (Homo sapiens), P35462; max activation, %; 410,000 compounds, 0.58% hits; in the data active = max activation above about 30%; note: 0% is about no effect
# Target sequence (P35462 whole entry, looked up): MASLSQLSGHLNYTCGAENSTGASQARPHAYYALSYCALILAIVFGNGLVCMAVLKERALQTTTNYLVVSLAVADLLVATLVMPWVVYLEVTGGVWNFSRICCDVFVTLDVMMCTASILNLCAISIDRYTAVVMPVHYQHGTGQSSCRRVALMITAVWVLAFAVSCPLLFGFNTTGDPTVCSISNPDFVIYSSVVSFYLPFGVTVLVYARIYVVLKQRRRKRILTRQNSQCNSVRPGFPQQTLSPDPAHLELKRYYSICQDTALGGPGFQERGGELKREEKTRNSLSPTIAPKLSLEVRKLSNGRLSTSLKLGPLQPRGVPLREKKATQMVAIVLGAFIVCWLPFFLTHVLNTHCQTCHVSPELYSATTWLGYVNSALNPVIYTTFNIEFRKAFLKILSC
#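 Cells at 1500/well, incubated overnight, then treated with pinned compounds (dopamine as control) for 90 min at 37 degrees C. DiscoveRx reagent added for 30 - 60 minutes at room temperature; luminescence read.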
# a7 integrin act – qHTS for Activators of Integrin-Mediated Alleviation for Muscular Dystrophy | alpha7betagal myoblasts, beta-gal FDG fluorescence, 48 h | Potency, µM (titrated, usually from 38.3 µM), for inactives: at the highest dose activation, most hits filed as activators | 350,000 compounds, 0.064% hits | AID 624291, 2012; active = well fitted activation curve with a large enough effect; inconclusive = small, poorly fitted or top-dose-only effect; inactive = no such curve, though single readings can be large or run the other way;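 note: potency is the fitted concentration of half-maximal effect; 100% = response of the positive control SU9516; nearly all actives have a fitted effect of over 60% in size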
#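 alpha7betagal+/- myoblasts (passage 13, 250/well) treated 48 h at 37C with compounds at 1:260 dilution of DMSO stock. Lysed, then beta-galactosidase activity read as FDG fluorescence (ex 480/em 540) after 30 min, with pre-read for autofluorescence.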
# DRD3 antagonist – qHTS of D3 Dopamine Receptor Antagonist: qHTS; D(3) dopamine receptor (Homo sapiens), P35462; AID 652054, 2013; D3R cells, DiscoveRx beta-arrestin luminescence, antagonist mode; active compounds read low; max response, negative = inhibition, %; 360,000 compounds, 2.5% hits; in the data active = max response below about -50%; inconclusive = no clear call, values can overlap the other calls; note: % is set by controls: 0 for no effect and ±100 for the full control effect
#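 Cells expressing the human receptor were seeded at 1500 cells/well, incubated overnight at 37 degrees C in 5% CO2, then exposed to library compounds with dopamine controls for 90 minutes at 37 degrees C before luminescent detection.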
# * hit, by the source's call; ? = inconclusive; nt = not tested or not shown.
SMILES,DRD3 agonist,a7 integrin act,DRD3 antagonist
O=C(CSc1nncn1-c1ccccc1)Nc1ccccc1,-10,-16%,-23
Oc1ccc(C[C@H]2CNC(=S)N2CC2CCCN2C[C@H](Cc2ccc(O)cc2)N2C[C@H](Cc3ccccc3)N(CC3CCCCC3)C2=S)cc1 (some centres undefined),-41,-41%,-64*
COc1cc(/C=C2\SC(N)=NC2=O)cc(OC)c1,-9,-16%,?
COc1ccc(OC)c(S(=O)(=O)Nc2cc(C(=O)O)ccc2N2CC3CC(C2)c2cccc(=O)n2C3)c1 (centres undefined),0,0%,1
Cc1cc(C(=O)CCl)c(C)n1-c1c(C)n(C)n(-c2ccccc2)c1=O,4,-32%,-24
O=C(C[C@H]1CC[C@H]2[C@@H](COC[C@@H](O)CN2S(=O)(=O)c2ccccc2)O1)N[C@@H]1CCN(Cc2ccccc2)C1,-13,nt,-71*
O=C(NCCCN1CCC(Cc2ccccc2)CC1)C1CCN(S(=O)(=O)N2CCC3(CC2)OCCO3)CC1,-5,-36%,7
O=C1NC[C@H](CCCCN2CCN(Cc3ccccc3)C(=O)C2=O)N(CC2CCCCC2)C1=O,-12,nt,-20
C=CCOC(=O)/C(=C\c1ccccc1)NC(=O)c1ccco1,5,-25%,1
CCOC(=O)N1CCN(C(=O)CNC(=O)c2nn(-c3ccc(OC)c(Cl)c3)c(=O)c3ccccc23)CC1,9,0%,60
O=C(CCN1CCCC1)Nc1cccc(Br)c1,-15,-14%,-8
CC1(C(=O)NS(=O)(=O)c2ccc(Br)cc2)CCN1C(=O)CC1CCCCC1 (centres undefined),-8,nt,-29
Cc1ccc(CNC(=O)CSc2nnc3c(n2)[nH]c2ccccc23)cc1,0,-4%,3
CC(=O)c1cccc(NC(=O)/C=C/c2ccc([N+](=O)[O-])s2)c1,-17,-68%,-69*
COCCNC(=O)C1(C)CCCN(Cc2csc3ccccc23)C1 (centres undefined),-10,nt,?
CC(C)CN(C(=O)c1ccc(N2CCCC2=O)cc1)C1CCS(=O)(=O)C1 (centres undefined),11,-9%,4
CCCc1cc(=O)oc2cc(OC(C)C(=O)NCC3CCC(C(=O)O)CC3)c(Cl)cc12 (centres undefined),-13,-10%,-22
Cc1ccc2nc3c(c(N)c2c1)CCN3C,-15,-60%,?
COc1cc2c(cc1OC)C(c1cc3cc(C)ccc3[nH]c1=O)N(C(=O)c1ccco1)CC2 (centres undefined),37*,-25%,10
COc1ccc(/C=C2\CN(Cc3ccccc3)C/C(=C\c3ccc(OC)c(O)c3)C2=O)cc1O,-16,-58%,-53*
COc1ccc(CN2CCCC(N3CCN(c4ccc(OC)cc4)CC3)C2)cc1 (centres undefined),-6,-18%,-58*
Cc1oc(-c2ccccc2F)nc1CN1CCC(C(=O)NCc2cccs2)CC1,-1,0%,-52*
Cc1sc2ncn(CC(=O)Nc3cccc(S(N)(=O)=O)c3)c(=O)c2c1-c1ccccc1,0,12%,-8
Cn1cnc([N+](=O)[O-])c1S(=O)(=O)Nc1ccccc1,-19,-46%,-10
O=C(CCc1nc2ccccc2c(=O)[nH]1)Nc1nnc(SCc2ccc(F)cc2)s1,3,-3%,2
SMILES,DRD3 agonist,a7 integrin act,DRD3 antagonist
O=C1/C(=C/c2ccccc2)CN(C(=O)CCN2CCOCC2)C/C1=C\c1ccccc1,-19,-49%,-77*
O=C(COC(=O)c1ccc(Cl)c(S(=O)(=O)NCc2ccccc2)c1)NC1CC1,-10,28%,-22
O=C(NCc1ccc(F)cc1)c1cccc2c1C(=O)c1ccc(N3CCC(Cc4ccccc4)CC3)cc1S2(=O)=O,43*,-11%,0
CC1(C(=O)Nc2ccc3c(c2)OCCO3)CN(S(C)(=O)=O)CC(=O)N1Cc1ccco1 (centres undefined),3,nt,3
Cc1ccc(S(=O)(=O)N2CCCCC2C(=O)O)s1 (centres undefined),-3,?,-16
O=C(NCc1ccccc1)c1nc(S(=O)(=O)Cc2ccc(F)cc2)ncc1Cl,-23,nt,nt
COc1cc(OC)nc(Nc2nc(C(N)Cc3ccc(Cl)cc3)cs2)n1 (centres undefined),2,nt,-1
CCOc1ccccc1-c1nc(-c2ccc(NC(=O)Cc3ccc(OC)cc3)cc2)no1,7,29%,3
CC1CCN(CCCCOc2ccc(C(C)(C)C)cc2)CC1,-20,-68%,-88*
CCN(CC)CCNC(=O)c1ccc(Sc2ccc(Cl)cc2)c(NC(C)=O)c1,-16,-54%,-77*
CCOC(=O)c1[nH]ncc1CN1CCCC(C(=O)c2cc(Cl)ccc2OC)C1 (centres undefined),-1,-20%,-102*
Cc1nc(SCC(=O)O)n[nH]1,1,1%,7
C/C(=N/Nc1ccnc2cc(Cl)ccc12)c1ccc(O)cc1,-57,15%,-54*
COc1cc(/C=N/S(=O)(=O)CCc2ccccc2)ccc1O,-14,6%,18
CN1CCN(C(=O)c2ccccc2N(Cc2ccccc2)S(C)(=O)=O)CC1,0,5%,?
CCOC(=O)C1=CN(Cc2cccc(Br)c2)S(=O)(=O)N(C)C1C (centres undefined),-9,0%,1
O=C(N/N=C/c1cc([N+](=O)[O-])cc([N+](=O)[O-])c1O)C(O)(c1ccccc1)c1ccccc1,-6,-13%,-16
Cc1ccc(C(C)C)cc1OCCn1cncn1,4,0%,15
COC(=O)COc1ccc2c(=O)c(-c3ccccc3OC)coc2c1,1,25%,-14
CCSc1nc(-c2ccco2)ccc1C#N,4,-27%,-54*
Cc1cc(F)ccc1-c1cc(C(=O)NCc2cc(C(F)(F)F)cc(C(F)(F)F)c2)[nH]n1,0,nt,-8
Cc1ccc(Cl)cc1-c1cc(C(=O)NCc2ccccc2)[nH]n1,-14,nt,-51*
COc1ccccc1C(=O)N1CCC(N2CCN(c3ccccc3OC)CC2)CC1,-45,-13%,-65*
O=C(NCCCN1CCCC1=O)C1CCN(S(=O)(=O)c2cccc(C(F)(F)F)c2)CC1,-11,-1%,-4
COc1cccc(NC(=O)c2cccc(Cl)c2)c1,15,-42%,29
SMILES,DRD3 agonist,a7 integrin act,DRD3 antagonist
CCOc1cccc2cc(-c3nc4sc(C(=O)Nc5ccc(C)cc5)c(C)c4c(=O)[nH]3)c(=O)oc12,-7,nt,nt
Cc1ccccc1NC(=O)NCCCN1CCN(c2ccccc2)CC1,50*,17%,?
O=c1[nH]c(CN2CCN(c3ccc(O)cc3)CC2)nc2scc(-c3ccc(Cl)cc3)c12,98*,0%,21
COc1ccc(CCC(=O)N2c3ccccc3N=C(c3ccc(C(F)(F)F)cc3)C2C(=O)NC2CCCC2)cc1 (centres undefined),-11,nt,?
CCS(=O)(=O)N1CCC(C(=O)NCCCN2CCN(c3ccccc3F)CC2)CC1,40*,-8%,-52*
COc1ccc(Br)cc1C1NC(=O)c2c(sc3c2CCN(C)C3)N1 (centres undefined),-3,-1%,16
